The campaign covered roughly 360,000 compounds. About 1,400 (0.39%) were called active. This is one part of a sample in which actives are shown more often than they occur. Values without a mark were called inactive. No stated cut-off is given here; in the data, active means inhibition above about 21%; inactive means the rest.

In the assay the target is Receptor-interacting serine/threonine-protein kinase 2 (Homo sapiens) (UniProt O43353). Description: inhibitors of RIPK2 association with NOD2 – fluorescence, CHO cells, BLA complementation, primary screen (AID 624267).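 Further: 0% = vehicle only and 100% = reference blocker.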 The settings on record: CHO BLA complementation NOD2-RIPK2, CCF4 ratio; at 4.98 µM; stronger effect = higher value.
Receptor-interacting serine/threonine-protein kinase 2 (Homo sapiens), sequence (O43353 whole entry, looked up): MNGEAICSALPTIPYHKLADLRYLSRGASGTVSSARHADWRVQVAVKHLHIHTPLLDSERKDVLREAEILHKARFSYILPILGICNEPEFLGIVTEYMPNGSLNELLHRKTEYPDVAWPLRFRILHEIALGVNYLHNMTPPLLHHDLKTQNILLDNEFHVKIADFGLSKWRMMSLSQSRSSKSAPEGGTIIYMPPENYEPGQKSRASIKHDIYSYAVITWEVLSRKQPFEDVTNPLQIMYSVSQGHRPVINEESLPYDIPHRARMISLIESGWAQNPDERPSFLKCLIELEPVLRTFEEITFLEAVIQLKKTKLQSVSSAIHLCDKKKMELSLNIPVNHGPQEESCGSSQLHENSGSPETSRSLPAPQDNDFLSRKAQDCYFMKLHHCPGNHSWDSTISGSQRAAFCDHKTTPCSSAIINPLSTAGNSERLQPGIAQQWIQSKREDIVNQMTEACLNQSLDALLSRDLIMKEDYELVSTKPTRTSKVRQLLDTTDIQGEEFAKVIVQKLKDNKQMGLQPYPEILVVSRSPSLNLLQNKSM
`O=C(CCc1ccccc1)NCCc1cccs1`: the inhibition (as a rule, the drop in the measured response relative to a control, in per cent) is -5.14%. Turning to `CCCc1cc(=O)oc2c(C)c(OCC(=O)Nc3ccccn3)ccc12`, the inhibition was -2.73%.

Regarding `O=C(OCc1nnc(-c2ccccc2)o1)c1ccc2c(c1)C(=O)N(CCc1ccccc1)C2=O`, the inhibition is 9.8%. The value for `CCC(CC)COC(=O)C1=C(C)NC(=O)NC1c1ccc([N+](=O)[O-])cc1` (centres undefined) was 7.52%; that for `O=C1C=C(c2ccc(Cl)cc2)C(=O)N1Nc1ccccc1` was 34.1% (active).

`COc1ccc(-c2cc(C(F)(F)F)nc(S(C)(=O)=O)n2)cc1OC`: the inhibition was 36.7% (active).

Consider `O=C(NN1C(=O)C2C3C=CC(O3)C2C1=O)c1ccncc1` (centres undefined), for which the inhibition was -1.04%. In the case of `O=C1C(C=NCC2CCCO2)=C(O)c2ccccc21` (centres undefined) it was -5.23%.

For the molecule `CCOc1ccc(NC(=O)C/C(C)=N/NC(=O)Cc2cccs2)cc1`, the inhibition is -21.5%.

Consider `COc1ccc(C(C[N+](=O)[O-])n2nc(C)cc2C)cc1` (centres undefined), for which the inhibition is 26.6% (active). Consider `COc1ccc(OC)c(C(C)NC(=S)Nc2ccc(S(=O)(=O)Nc3ncccn3)cc2)c1` (centres undefined), for which the inhibition is 2.38%. Regarding `CC(C)CC(CO)N1CCN(C(=O)c2ccc(Cl)cc2Cl)CCC1=O` (centres undefined), the inhibition is -4.88%. The value for `NC(=O)NC(=O)C(OC(=O)CCNS(=O)(=O)c1ccccc1)c1ccccc1` (centres undefined) was -7.31%. Regarding `O=C(CNc1ccccc1N1CCCC1=O)Nc1cc(Cl)ccc1-n1cncn1`, the inhibition was 4.89%. In the case of `CC(C)(C)n1nc2c(c1NC(=O)c1ccc(S(=O)(=O)N3CCCC3)cc1)CS(=O)C2` (centres undefined) it was 1.52%. In the case of `O=C(N[C@@H](Cc1ccccc1)C(=O)OCc1ccccc1)c1nc[nH]c1C(=O)N[C@@H](Cc1ccccc1)C(=O)OCc1ccccc1` it was -4.2%; in that of `CC[C@H]1CN2CCc3cc(OC)c(OC)cc3[C@@H]2C[C@@H]1C[C@H]1NCCc2cc(OC)c(OC)cc21`, 23.9% (active). `Cc1csc(NC(=O)C2CCCN2C(=O)OCC(C)C)n1` (centres undefined): the inhibition was -2.47%. For the molecule `Cc1ccc(NS(=O)(=O)c2ccc(C(=O)NCCCN3CCOCC3)cc2)cc1`, the inhibition was -3.35%. The value for `Nc1c(C(=O)c2cccs2)sc2nsc(SCCN3CCCCC3)c12` was 37.8% (active); that for `O=C(NCc1ccncc1)C1CCN(C(=O)c2cccc(Cl)c2)CC1` was -2.02%; that for `COc1ccc(C(C(=O)NC(C)(C)C)N(C(=O)Cn2nnc3ccccc32)c2ccc(C(C)=O)cc2)cc1O` (centres undefined) was 1.81%.

For the molecule `C[C@H]1CN([C@@H](C)CO)C(=O)Cc2cc(NC(=O)Cc3ccccc3)ccc2O[C@H]1CN(C)S(=O)(=O)c1cccs1`, the inhibition was -4.34%. In the case of `O=S(=O)(c1ccccc1)N(Cc1cccc(F)c1)c1ccccc1` it was -10.2%; in that of `COc1ccc(NC(=O)C(c2ccncc2)n2c(=O)c(-c3cc4ccccc4[nH]3)nc3ccccc32)cc1` (centres undefined), 37.2% (active); in that of `CC1CCN(C(=O)c2ccccc2NC(=O)Cc2ccccc2)CC1`, -1.45%. Consider `O=C(c1ccc(O)cc1)c1ccc(C(=O)O)c(C(=O)O)c1`, for which the inhibition was 7.45%.

In the case of `Cc1ccccc1OCCOc1ccc([N+](=O)[O-])cc1/C=N/n1cnnc1`, the inhibition was 7.18%.

Turning to `CC(C)(C)NC(=O)COC(=O)c1cc(Br)ccc1Cl`, the inhibition was -6.13%. Take `CCn1cc(C(=O)NCC2COc3ccccc3O2)c2cc(OC)c(OC)cc2c1=O` (centres undefined): the inhibition is -5.84%. The value for `CC(=O)Nc1cccc(Nc2ccc(C#N)cc2)c1` was 3.65%; that for `O=C(NNC(=O)C1CCC1)c1ccccc1` was -5.53%; that for `CCC1Sc2ccc(S(=O)(=O)CCC(=O)NCc3cccs3)cc2NC1=O` (centres undefined) was -15.1%. The value for `Cn1c(Cc2cccc3ccccc23)nnc1SCC(=O)N1CCN(c2cccc(Cl)c2)CC1` was 2.05%. In the case of `CC(C)CC(=O)N=C1SC2CS(=O)(=O)CC2N1CCc1ccccc1` (centres undefined), the inhibition was -9.18%. The value for `O=C(CN1CCCCC1)N1c2ccccc2Sc2ccc(C(F)(F)F)cc21` was 1.57%; that for `O=C(O)CCS(=O)(=O)c1ccc(-c2ccccc2)cc1` was -5.35%; that for `COc1cc(C=NC2CCCCC2)ccc1O` was 0.2%.

Regarding `O=C(/C=C/c1ccc(Cl)c([N+](=O)[O-])c1)c1ccc(O)cc1`, the inhibition was 28.9% (active). In the case of `O=C1C(=O)N(c2ccccc2)c2ccccc21` it was 9.77%; in that of `O=C(O)COc1ccc(/C=N/O)cc1Br`, 11.6%; in that of `CC(OC(=O)CNS(=O)(=O)/C=C/c1ccccc1)C(=O)Nc1ccc(S(=O)(=O)N2CCCC2)cc1` (centres undefined), -14.5%. In the case of `O=C1c2cccc3c([N+](=O)[O-])ccc(c23)C(=O)N1CC1CCCO1` (centres undefined), the inhibition was 80.1% (active). In the case of `CC(=O)Oc1ccc(C)cc1N1C(=O)c2ccc(C(=O)O)cc2C1=O` it was -5.17%. On to `Cc1nnc(NC2=NCCCCC2)o1`, for which the inhibition is -2.4%. With `C/C(=C/c1ccccc1)C(=O)N1CCN(c2ccccc2)CC1`, the inhibition is -2.58%. Consider `O=C(Cc1ccccc1)Nc1c(Cl)ccc2nsnc12`, for which the inhibition was -10.4%. Turning to `Cc1cccc(CS(=O)(=O)c2ncc(Cl)c(C(=O)Nc3ccc(F)cc3)n2)c1`, the inhibition was 95.7% (active). As to `COc1ccccc1C(=O)NCCC(=O)NC1=NCCS1`, the inhibition was -0.45%. In the case of `Cc1ccc(S(=O)(=O)N2CCN=C2SCc2c(F)cccc2Cl)cc1` it was 4.62%; in that of `CCN(CCO)C(=S)Nc1cc(C(=O)OC)ccc1C(=O)OC`, -1.65%. For the molecule `O=C(CCC(=O)N1CCCC1)Nc1ccc([N+](=O)[O-])cc1`, the inhibition was -7.75%.

For `N#Cc1cc([N+](=O)[O-])ccc1NCC1CCCO1` (centres undefined), the inhibition is -32.9%. The value for `O=C(CNC(=O)c1ccccc1)NCC(=O)OCc1ccc(Cl)cc1` was 1.19%; that for `CC(=O)N1c2ccccc2N(Cc2ccc([N+](=O)[O-])cc2)C(=O)C1(C)C` was -3.82%; that for `Cc1nn(C)cc1N1C(=O)c2cccc3c(N)ccc(c23)C1=O` was 24.3% (active). For `Cc1cc(NC(=O)CN2CCC(O)(c3cccc(F)c3)CC2)no1`, the inhibition was -7.88%. As for `COc1ccccc1C(=O)NC(CCSC)C(=O)N1CCN(C/C=C/c2ccccc2)CC1` (centres undefined), the inhibition is 0.75%.

For `COc1ccc2c(c1OC)C(=O)OC2Nc1nc(-c2ccccc2)cs1` (centres undefined), the inhibition is 21.7% (active).

Regarding `CC(C)Oc1ccc(C2NC(=O)NC2=O)cc1` (centres undefined), the inhibition is -8.11%. `Cn1c(SCC(=O)C(C)(C)C)nnc1-c1ccccn1`: the inhibition was 2.6%. The value for `O=C(O)c1ccc2c(c1)C(=O)N(c1ccc(/C=C/C(=O)c3ccccc3)cc1)C2=O` was 23.8% (active); that for `CC1=C(C(=O)OC2CCCCC2)C(c2cccnc2)n2ncnc2N1` (centres undefined) was 7.46%. In the case of `COC(C)(C)[C@]12CC(O)(C(C)C)ON1[C@H]1CCCCC1N2O` (some centres undefined) it was -0.99%; in that of `Cc1cccc(N2O[C@H]3C=CC2CCCC3)n1`, 9.84%. Take `Cc1cc(C)c(C)c(S(=O)(=O)Nc2ccc(O)cc2)c1C`: the inhibition is -7.06%.

Consider `O=C(NCCC1=CCCCC1)c1ccc(Cl)c([N+](=O)[O-])c1`, for which the inhibition was -8.9%.

With `CN1CCN(/N=C/c2ccc(C#N)cc2)CC1`, the inhibition is -13.1%.

With `COc1cc2nnn(-c3ccncc3)c2cc1OC`, the inhibition is -0.06%. In the case of `Cc1ccsc1-c1cc(C(=O)O)c2c(ccc3ccccc32)n1` it was 0.09%. For `CC(C)(C)OC(=O)N1CCC(NC(=O)c2[nH]cnc2C(=O)N[C@@H](Cc2ccccc2)C(=O)OCc2ccccc2)CC1`, the inhibition was 30.1% (active). `CN(CC(=O)Nc1ccc(F)cc1)CC(=O)N1CCCCC1`: the inhibition was 3.04%.

Turning to `CCN(CC)CCCC(C)n1c2nc(=O)[nH]c(=O)c-2nc2cc(Cl)ccc21` (centres undefined), the inhibition is 31.2% (active). In the case of `O=C(CN1C(=O)NC2(CCCCCC2)C1=O)NCc1cccs1` it was 5.08%; in that of `CCN(C(=O)COC(=O)C1CCN(S(=O)(=O)c2ccc(C)c(C)c2)CC1)C1CCS(=O)(=O)C1` (centres undefined), -0.71%; in that of `C=CCn1cc(-c2cccc(C(F)(F)F)c2)cc(C#N)c1=O`, 0.01%. The value for `O=C(c1cccc(-n2cccc2)c1)N1CCN(S(=O)(=O)c2ccc(F)cc2)CC1` was -0.82%; that for `O=C(NC1=CC(=O)c2ccccc2C1=O)c1ccccc1` was 60.6% (active). `CSc1ccccc1NC(=O)c1cnc2sc(C)cn2c1=O`: the inhibition was -0.62%. The value for `O=C(Nc1ccc(OCCO)cc1)c1csc([C@H]2C[C@H](O)[C@@H](CO)O2)n1` was -10.7%; that for `O=C(Nc1ccccc1Cl)/C(Cl)=C(\Cl)S(=O)c1ccccc1` (centres undefined) was 70.5% (active). For the molecule `Cc1ccc(C)c(NS(=O)(=O)c2c(C)[nH]c(C)c2C(=O)N2CCCCC2)c1`, the inhibition was -5.02%.

Regarding `O=C(CSc1ncn[nH]1)Nc1nc2c(F)c(F)c(F)cc2s1`, the inhibition was 2.77%. Regarding `COc1cc2c(cc1OC)C1C(=O)c3cc(OS(C)(=O)=O)c(OC)cc3C1N(C)C2=O` (centres undefined), the inhibition was 3.51%. Consider `C[C@H]1CN([C@@H](C)CO)C(=O)c2cc(-c3cccc(F)c3)cnc2O[C@@H]1CN(C)S(C)(=O)=O`, for which the inhibition was 21.8% (active). The value for `COC(=O)N1CN(C(=O)OC)CN(C(=O)OC)C1` was -12.2%. In the case of `CC(C)=CCC/C(C)=C/C(=O)O` it was 3.56%. The value for `O=C(CN1CCc2cc3c(cc2C1)OCCCO3)Nc1ccccc1` was -9.22%; that for `Cc1cc(C)n2nc(C(=O)OCC(=O)N(CCC#N)c3ccc(F)cc3)nc2n1` was 5.67%. For the molecule `CCOc1ccc(C2=CC(c3ccccc3)n3ncnc3N2)cc1` (centres undefined), the inhibition is 42.2% (active). The value for `CC1(C)NC(=O)N(CC(=O)Nc2ccc(-c3ccccc3)cc2)C1=O` was 4.81%; that for `O=C1C(Cl)=C(Oc2ccccc2)C(=O)c2ccccc21` was 71.7% (active); that for `CC(NC(=O)c1ccc(S(=O)(=O)Nc2ccccc2)cc1)c1ccc(S(N)(=O)=O)cc1` (centres undefined) was 3.07%. The value for `O=C(Nc1ccccc1)C1CC(=O)n2c(nc3ccccc32)N1` (centres undefined) was -8.18%.

The values are drawn from PubChem BioAssay AID624267 (The Scripps Research Institute Molecular Screening Center, 2012).
